Experimental findings from PubChem BioAssay (NCATS) are described below.

Records with an inconclusive call do not appear. Calls of active or inactive are those of the source. Calls follow the shape of the dose curve; as a rule, active = well fitted cell-killing curve with a large enough effect; inconclusive = small, poorly fitted or top-dose-only effect, or effect the other way; inactive = no such curve, though single readings can be large or run the other way.
Potency is read from the fitted curve at half-maximal effect.

One assay in a line: Quantitative High-Throughput drug screen in 47 multiple myeloma cell lines against the NCATS MIPE library collection: OCIMY5_PLB cell viability assay (AID 1918988). Also: nearly all actives have a fitted effect of over 65% in size.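 As to viability, % of control: 100% = DMSO-treated wells and 0% = wells with media alone.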 As to conditions: OCI-MY5 myeloma viability, ATP luminescence, 48 h; series mostly up to 45.8 µM; viability, % of control: at the top concentration. An outline of the steps: (§1)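 500 cells/well per myeloma line exposed to pinned MIPE 4.0 compounds for 48 h at 37 °C, 5% CO2. Viability read as ATP by CellTiter-Glo luminescence, normalised to DMSO-only (100%) and media-only (0%) wells.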
Regarding `CCCS(=O)c1ccc2nc(NC(=O)OC)[nH]c2c1` (stereo unspecified), the Potency was 16.6 µM (active).

For `NC(=O)Cc1cccc(C(=O)c2ccccc2)c1N`, the Potency is 4.69 µM (active).

With `C[C@H](Cn1cnc2c(N)ncnc21)OCP(=O)(O)O`, the “viability, % of control” value is 171% (inactive).

For the compound `Cc1cc(=O)c2c(O)c3c(O)cc(=O)c4c3c3c(cc(O)c1c23)C(C)(C)C=4O`, the Potency is 8.33 µM (active).

Take `O=C(NCCO[N+](=O)[O-])c1cccnc1`: the “viability, % of control” value is 169% (inactive).

Turning to `CC(=O)O[C@H]1C(=O)[C@@]2(C)C([C@H](OC(=O)c3ccccc3)[C@]3(O)C[C@H](OC(=O)[C@H](O)[C@@H](NC(=O)c4ccccc4)c4ccccc4)C(C)=C1C3(C)C)[C@]1(OC(C)=O)CO[C@@H]1C[C@@H]2O` (stereo partly specified), the “viability, % of control” value was 34.5% (inactive).

For the compound `CCCCN(CCCC)CCC(O)c1cc2c(Cl)cc(Cl)cc2c2cc(C(F)(F)F)ccc12` (stereo unspecified), the Potency is 11.8 µM (active).

Regarding `CCc1nc(N)nc(N)c1-c1ccc(Cl)cc1`, the “viability, % of control” value is 146% (inactive).

Take `CCCCCCCCCCCCCCCCCCCCCCO`: the “viability, % of control” value is 146% (inactive).

For `C[C@@H](c1ncncc1F)[C@](O)(Cn1cncn1)c1ccc(F)cc1F`, the “viability, % of control” value was 146% (inactive).

With `CN(C)[C@@H](CCOc1cccc2ccccc12)c1ccccc1`, the Potency was 20.9 µM (active).

`CC(=O)N1CCN(c2ccc(OC[C@H]3CO[C@](Cn4ccnc4)(c4ccc(Cl)cc4Cl)O3)cc2)CC1`: the Potency was 18.7 µM (active).

For the compound `CN1C(C(=O)Nc2ccccn2)=C(O)c2sccc2S1(=O)=O`, the Potency is 6.62 µM (active).

For the compound `C=CCc1cc(OC)c(O)c(C(=O)NCCO)c1`, the “viability, % of control” value is 146% (inactive).

Another assay can be described thus: Quantitative High-Throughput drug screen in 47 multiple myeloma cell lines against the NCATS MIPE library collection: OPM1_PLB cell viability assay (AID 1918989). Also: nearly all actives have a fitted effect of over 40% in size. As to conditions: CellTiter-Glo, 48 h; series mostly up to 45.8 µM; viability (% of control): at the top concentration. The procedure, abridged: as §1
Background: ATP-based viability assays read luminescence as a measure of living cells.
With `c1cnc2cc3c(cc2n1)C1CNCC3C1`, the “viability (% of control)” value is 115% (inactive).

Turning to `CC1(C)C(=O)N(CCN2CCC(C(=O)c3ccc(F)cc3)CC2)c2ccccc21`, the Potency is 10.5 µM (active).

On to `CC1(C)NC(=O)N(c2ccc([N+](=O)[O-])c(C(F)(F)F)c2)C1=O`, for which the “viability (% of control)” value was 116% (inactive).

`O=C1NC(=O)C(c2ccccc2[N+](=O)[O-])=C1Nc1ccc(O)c(Cl)c1`: the “viability (% of control)” value is 113% (inactive).

In the case of `CN(C)C(=O)COC(=O)Cc1ccc(OC(=O)c2ccc(N=C(N)N)cc2)cc1`, the Potency is 0.418 µM (active).

As to `CCN(CCO)CCCC(C)Nc1ccnc2cc(Cl)ccc12` (stereo unspecified), the “viability (% of control)” value was 119% (inactive).

Regarding `COc1cc(OC)c(C(=O)CCCN2CCCC2)c(OC)c1`, the “viability (% of control)” value was 120% (inactive).

On to `CN(c1nccc(=O)[nH]1)C1CCN(c2nc3ccccc3n2Cc2ccc(F)cc2)CC1`, for which the Potency was 26.4 µM (active).

Take `C[C@]12CCC(=O)C=C1CC[C@@H]1[C@H]2[C@@H](O)C[C@@]2(C)[C@H]1CC[C@]2(O)C(=O)CO`: the “viability (% of control)” value is 100% (inactive).

Regarding `Cc1nc(Nc2ncc(C(=O)Nc3c(C)cccc3Cl)s2)cc(N2CCN(CCO)CC2)n1`, the Potency was 0.833 µM (active).

Turning to `CCCOc1ccc2nc(NC(=O)OC)[nH]c2c1`, the Potency is 0.0187 µM (active).

Turning to `CC1=C(C(=O)O)N2C(=O)[C@@H](NC(=O)[C@H](N)C3=CCC=CC3)[C@H]2SC1`, the “viability (% of control)” value is 125% (inactive).

Regarding `CC(C)Oc1ccc2c(=O)c(-c3ccccc3)coc2c1`, the “viability (% of control)” value is 132% (inactive).

Consider `CCOC(=O)C1=C(O)C(=O)N(Cc2ccccc2)C1`, for which the “viability (% of control)” value was 119% (inactive).

Take `CCC1=C(C)CN(C(=O)NCCc2ccc(S(=O)(=O)NC(=O)NC3CCC(C)CC3)cc2)C1=O` (stereo unspecified): the “viability (% of control)” value was 163% (inactive).

Take `O=C(NOCC1CC1)c1ccc(F)c(F)c1Nc1ccc(I)cc1Cl`: the Potency is 18.7 µM (active).

As to `C[C@H](Cn1cnc2c(N)ncnc21)OCP(=O)(O)O`, the “viability (% of control)” value was 136% (inactive).

With `Oc1ccc(OCc2ccccc2)cc1`, the “viability (% of control)” value is 119% (inactive).

Take `O=C(NCCO[N+](=O)[O-])c1cccnc1`: the “viability (% of control)” value was 163% (inactive).

Consider `CCCCN(CCCC)CCC(O)c1cc2c(Cl)cc(Cl)cc2c2cc(C(F)(F)F)ccc12` (stereo unspecified), for which the Potency is 18.7 µM (active).

For `CCc1nc(N)nc(N)c1-c1ccc(Cl)cc1`, the Potency is 2.35 µM (active).

In the case of `CCCCCCCCCCCCCCCCCCCCCCO`, the “viability (% of control)” value was 133% (inactive).

Turning to `CN(C)[C@@H](CCOc1cccc2ccccc12)c1ccccc1`, the Potency is 16.6 µM (active).

As for `O=c1c(O)c(-c2ccc(O)cc2O)oc2cc(O)cc(O)c12`, the “viability (% of control)” value is 125% (inactive).

Turning to `CN(C)CCc1c[nH]c2ccc(Cn3cncn3)cc12`, the “viability (% of control)” value is 163% (inactive).

Take `CC(=O)N1CCN(c2ccc(OC[C@H]3CO[C@](Cn4ccnc4)(c4ccc(Cl)cc4Cl)O3)cc2)CC1`: the Potency was 16.6 µM (active).

Turning to `CN1C(C(=O)Nc2ccccn2)=C(O)c2sccc2S1(=O)=O`, the “viability (% of control)” value was 131% (inactive).
